Screens as filed in PubChem.
hERG WT inh = KCNH2 (human, wildtype) channel inhibition. U2OS, BacMam KCNH2, thallium flux FluxOr; active compounds read low. activity change, % at 1.84 µM. actives 0.37% (n = 340,000);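 active means maximum activity change below -70%; inconclusive means maximum activity change between -70% and -50%; inactive means maximum activity change above -50%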
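U2OS cells were transduced with wild-type KCNH2 virus (2.03 x 10^8 / mL) for 4 h at room temperature, then cultured overnight at 37 C. Thallium flux was read with FluxOr dye. Rate constants were normalized to DMSO controls.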
JMJD2E inh = blocks human JMJD2E demethylase activity | JMJD2E catalytic domain, FDH-coupled NADH fluorescence (FDH is formaldehyde dehydrogenase) | AID 2147 | actives 1.6% (n = 230,000) | Potency, µM (doses to about 57.1 µM), for inactives: top-dose activity change, negative = inhibition, most hits filed as inhibitors | B2RXH2; active means well fitted inhibition curve with a large enough effect, not every such curve was filed as active; inconclusive means small, poorly fitted or top-dose-only effect, or another doubt; inactive means no such curve, though single readings can be large or run the other way;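 further: potency means the concentration at half of the fitted maximal effect; 0% = wells with enzyme and -100% = buffer wells without enzyme; nearly all actives have a fitted effect of over 50% in size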
Target sequence (B2RXH2 1-337 limits assumed): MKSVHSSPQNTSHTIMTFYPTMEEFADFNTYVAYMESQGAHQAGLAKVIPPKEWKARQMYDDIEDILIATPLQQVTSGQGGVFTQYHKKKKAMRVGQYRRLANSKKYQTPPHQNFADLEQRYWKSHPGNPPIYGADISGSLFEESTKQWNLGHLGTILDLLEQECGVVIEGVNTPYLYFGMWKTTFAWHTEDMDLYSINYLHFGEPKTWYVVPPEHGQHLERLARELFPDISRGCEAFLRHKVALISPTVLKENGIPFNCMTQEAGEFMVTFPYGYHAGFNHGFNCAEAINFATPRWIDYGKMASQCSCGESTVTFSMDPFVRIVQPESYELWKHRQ
Six1-Eya2 inh = inhibitors of human Six1/Eya2 interaction | Q15475+O00167 | AlphaScreen GST-Six1/His-Eya2 binding, biochemical; active compounds read low | activity change, % (concentration not given with the values) | actives 0.56% (n = 360,000) | AID 651725
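Compounds are tested against tagged Six1 and Eya2 proteins bridged by glutathione donor and nickel acceptor beads; after a one-hour incubation at 37 °C without light, AlphaScreen emission is recorded.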
KCNH2 3.1 block = blocks the human KCNH2 3.1 channel isoform. U2OS KCNH2 3.1, thallium flux FluxOr; active compounds read low. activity change, % (tested at about 1.8 µM). actives 0.95% (n = 340,000);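 active means maximum activity change below -70%; inconclusive means maximum activity change from -70% to -50%; inactive means maximum activity change above -50%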;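 further: thallium influx rate constant from kinetic fluorescence after stimulation buffer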
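Steps: virus added to U2OS suspension (4 h, RT, dark); medium with 10% FBS added, cells plated, 37 C overnight; FluxOr/Red40 loading buffer 45 min RT; stimulation buffer, 2 min kinetic read; rate constant normalized.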
CtBP-E1A blk = CtBP/E1A binding inhibition | AID 651724 | actives 0.49% (n = 340,000) | activity change, % (test concentration not listed) | AlphaScreen GST-E1A/His-CtBP binding, 1536-well; active compounds read low
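Homogeneous bead-based format: GST-tagged E1A captured on glutathione donor beads, His-tagged CtBP on nickel acceptor beads; compounds precede bead addition by 2 h at 37 °C.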
* hit, by the source's call. Compounds with a hit are over-represented: about 2% of the library has one in this group of screens. Unless noted, no stated cut-off is given here; in the data, active means activity change below about -65%; inconclusive means mostly about -30% to -63%; inactive means weaker than that. Unless noted, on the % scale 0 is the no-effect control and ±100 the full control effect.

O=C(Nc1ccc(NC(=O)c2cc3ccccc3o2)cc1)c1ccco1 was read as hERG WT inh -9, Six1-Eya2 inh 8, KCNH2 3.1 block -75* and CtBP-E1A blk -9.
NC(COCc1ccccc1)c1csc(Nc2cc(NCCCO)ncn2)n1 (stereo unspecified) was read as Six1-Eya2 inh -86* and CtBP-E1A blk -86*.
For CC(CNC(=O)CCCn1ncn2c(cc3occc32)c1=O)c1ccccc1 (stereo unspecified) the results were hERG WT inh -6, Six1-Eya2 inh 9, KCNH2 3.1 block 17 and CtBP-E1A blk -22.
Screening NC(=S)NNc1cccc(Cl)c1 returned hERG WT inh -3, JMJD2E inh -7%, Six1-Eya2 inh -6, KCNH2 3.1 block -82* and CtBP-E1A blk -7.
CC(=O)c1c(OC(=O)c2ccc(C)cc2)c2ccccc2n1C was read as hERG WT inh -7, JMJD2E inh 1%, Six1-Eya2 inh 0, KCNH2 3.1 block -16 and CtBP-E1A blk 3.
Screening CCOC(=O)c1ccc2c(c1)nc(SCC(=O)N1CCCCC1)n2CC returned hERG WT inh 10, JMJD2E inh -16%, Six1-Eya2 inh -12, KCNH2 3.1 block -3 and CtBP-E1A blk -21.
O=C(CCN1C(=O)/C(=C/c2ccco2)SC1=S)Nc1ccc(O)cc1C(=O)O was read as hERG WT inh -3, Six1-Eya2 inh -68*, KCNH2 3.1 block 2 and CtBP-E1A blk 0.
For COc1cccc(Nc2nc(-c3sc(N)nc3C)cs2)c1 the results were hERG WT inh 7, JMJD2E inh -4%, Six1-Eya2 inh inconclusive, KCNH2 3.1 block -5 and CtBP-E1A blk -72*.
`COc1cc2[nH]c(=S)nc(NCc3ccccn3)c2cc1OC` gave hERG WT inh -7, JMJD2E inh 3%, Six1-Eya2 inh -70*, KCNH2 3.1 block 1 and CtBP-E1A blk inconclusive.
Screening COc1ccc2sc(C)[n+](C)c2c1 returned hERG WT inh -8, JMJD2E inh 20µM*, Six1-Eya2 inh 8, KCNH2 3.1 block -8 and CtBP-E1A blk 5.
Cc1ccc(Oc2ncccc2NC(=O)CC2(CC(=O)O)CCCC2)c2c1CCC2 was read as hERG WT inh 8, JMJD2E inh inconclusive, Six1-Eya2 inh 2, KCNH2 3.1 block -3 and CtBP-E1A blk -3.
`COCCNC(=O)[C@H](CSCc1ccccc1)N1Cc2ccccc2C1=O` gave hERG WT inh 1, JMJD2E inh -1%, Six1-Eya2 inh 3 and KCNH2 3.1 block -3.
Screening CCOc1ccc(C(=O)Nc2c(C(=O)N3CCC(N4CCCCC4)CC3)oc3ccccc23)cc1 returned hERG WT inh 23, Six1-Eya2 inh -3, KCNH2 3.1 block -28 and CtBP-E1A blk -12.
`CCCCCN1CSC(=S)N(Cc2ccccc2)C1` gave hERG WT inh -74*, JMJD2E inh 12%, Six1-Eya2 inh 2, KCNH2 3.1 block -22 and CtBP-E1A blk 4.
For CN1CCc2cc(Cl)c(O)cc2C(c2ccccc2)C1 (stereo unspecified) the results were JMJD2E inh 4%.
`CCOC(=O)C1CCN(Cc2ccc(O)c3ncccc23)CC1` gave hERG WT inh 11, JMJD2E inh 8.9µM*, Six1-Eya2 inh -92*, KCNH2 3.1 block 7 and CtBP-E1A blk -98*.
O=[N+]([O-])c1c(Nc2ccccn2)cc(Cl)c2nonc12 was read as hERG WT inh 0, JMJD2E inh 1µM*, Six1-Eya2 inh 0, KCNH2 3.1 block -3 and CtBP-E1A blk 1.
Cc1ccc(-c2cc(C(=O)N3CCN(c4ccccc4O)CC3)c3ccccc3n2)o1 was read as hERG WT inh 8, Six1-Eya2 inh -6, KCNH2 3.1 block -5 and CtBP-E1A blk -8.
Screening COc1cccc(Nc2nc(C(N)CO)cs2)n1 (stereo unspecified) returned Six1-Eya2 inh inconclusive and CtBP-E1A blk -76*.
C[C@@H](N)C(=O)O was read as JMJD2E inh 2%.
`O=C(N/N=C/c1cc(Br)c(O)c(Br)c1O)c1ccc2c(c1)OCCO2` gave hERG WT inh -3, Six1-Eya2 inh -85*, KCNH2 3.1 block -5 and CtBP-E1A blk -97*.
FC(F)(F)c1cccc(CN2CCC(c3cc(-c4cccs4)n[nH]3)CC2)c1 was read as hERG WT inh 9, JMJD2E inh inconclusive, Six1-Eya2 inh -4, KCNH2 3.1 block -39 and CtBP-E1A blk -6.
Cc1cc(C)cc(NC(=S)N2CCC(NC(=O)C3CCCCC3)CC2)c1 was read as hERG WT inh 8, Six1-Eya2 inh 4, KCNH2 3.1 block -10 and CtBP-E1A blk 0.
CCCc1cc(Nc2c(C)n(C)n(-c3ccccc3)c2=O)n2c(nc3ccccc32)c1C#N was read as hERG WT inh -7, JMJD2E inh inconclusive, Six1-Eya2 inh -1, KCNH2 3.1 block 1 and CtBP-E1A blk -12.
Screening O=C(c1cc([N+](=O)[O-])ccc1N1CCOCC1)N1CCN(c2ccc([N+](=O)[O-])cc2)CC1 returned hERG WT inh -125*, Six1-Eya2 inh 13, KCNH2 3.1 block -106* and CtBP-E1A blk 0.
Screening CCOC(=O)C1(CCOc2ccccc2)CCN(Cc2cccc(OCCO)c2)CC1 returned hERG WT inh -8, Six1-Eya2 inh -2, KCNH2 3.1 block inconclusive and CtBP-E1A blk 0.
Screening CCCCNC(=S)Nc1ccc(SC(F)F)cc1 returned hERG WT inh 1, JMJD2E inh -2%, Six1-Eya2 inh -16, KCNH2 3.1 block -21 and CtBP-E1A blk 27.
Oc1cc2c(cc1O)C(c1ccccc1)CNCC2 (stereo unspecified) was read as hERG WT inh 26, JMJD2E inh 20µM*, Six1-Eya2 inh -4, KCNH2 3.1 block -3 and CtBP-E1A blk -11.
Screening O=C(NNc1c2ccccc2nc2ccccc12)c1cccc(O)c1 returned hERG WT inh 1, JMJD2E inh inconclusive, Six1-Eya2 inh -65*, KCNH2 3.1 block 2 and CtBP-E1A blk -77*.
`COc1ccc(CN(C(=O)CSc2nnc(-c3ccccc3F)o2)c2ccc(F)cc2)cc1` gave hERG WT inh 10, JMJD2E inh 4%, Six1-Eya2 inh -2, KCNH2 3.1 block -1 and CtBP-E1A blk 6.
`COc1ccccc1OCCN(C#N)c1nc(N(C)C)nc(N(C)C)n1` gave hERG WT inh 1, JMJD2E inh 5%, Six1-Eya2 inh -2, KCNH2 3.1 block -84* and CtBP-E1A blk 0.
For CC12CCC(=O)N1C(C(=O)Nc1nc(-c3ccc(F)c(F)c3)cs1)CS2 (stereo unspecified) the results were hERG WT inh -21, Six1-Eya2 inh 4, KCNH2 3.1 block -7 and CtBP-E1A blk -4.
